Measurements: PubChem BioAssay AID1159580 (chemical genetic matrix, 2015)
Where “and” joins values, the source holds several entries; their conditions need not be identical. Equal entries are not always repeated. About 2,000 (36%) of roughly 5,500 compounds were called active. Roughly 18% stayed inconclusive and do not appear here. Rule as the data show it: active = normalized growth mostly below about 0.91 (no sharp cut-off); inconclusive = no clear call, values can overlap the other calls; inactive = mostly above about 0.92. The list shows a part of the results.

Assay: chemical genetic growth profiling, strain panel (AID 1159580);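 also: tested at 20 µM; growth read once vehicle control cultures reached saturation at 30 °C; 1 = growth at the plate median or of vehicle wells; lower values mean less growth of the strain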
Conditions: S. cerevisiae deletion strains, growth OD

Measured: normalized growth

CN1CCN2c3ccccc3Cc3ccccc3C2C1 (stereo unspecified)
inactive: locus YAL013W, strain DEP1, active compounds read low 1.01 and 0.984 | locus YAL021C, strain ccr4, active compounds read low 0.97 | locus YAL026C, strain drs2, active compounds read low 0.999 | locus YAL030W, strain snc1, active compounds read low 1 | locus YAL040C, strain CLN3, active compounds read low 1.01 | locus YBL061C, strain skt5, active compounds read low 0.998 | locus YBR009C, strain hhf1, active compounds read low 0.987 | locus YBR021W, strain FUR4, active compounds read low 0.992 | locus YBR023C, strain chs3, active compounds read low 0.994 | locus YBR171W, strain sec66, active compounds read low 1.02 | locus YBR229C, strain ROT2, active compounds read low 1.01 | locus YBR231C, strain swc5, active compounds read low 0.996 | locus YBR279W, strain paf1, active compounds read low 1 | locus YCL011C, strain gbp2, active compounds read low 1 | locus YCL016C, strain dcc1, active compounds read low 0.994 | locus YCL029C, strain bik1, active compounds read low 0.99 | locus YCL061C, strain MRC1 (second series), active compounds read low 0.995 | locus YCL061C, strain MRC1, active compounds read low 0.999 | locus YCL069W, strain vba3, active compounds read low 0.998 | locus YCR088W, strain abp1, active compounds read low 1 | locus YDL005C, strain med2, active compounds read low 1.01 | locus YDL035C, strain GPR1, active compounds read low 1.03 | locus YDL040C, strain nat1, active compounds read low 1 | locus YDL074C, strain BRE1, active compounds read low 1.03 | locus YDL101C, strain DUN1, active compounds read low 1.02 | locus YDL134C, strain PPH21, active compounds read low 1.01 | locus YDL185W, strain tfp1, active compounds read low 0.982 | locus YDL192W, strain arf1, active compounds read low 0.989 | locus YDR001C, strain nth1, active compounds read low 1.01 | locus YDR069C, strain doa4, active compounds read low 0.986 | locus YDR101C, strain arx1, active compounds read low 0.985 | locus YDR137W, strain rgp1, active compounds read low 1.01 | locus YDR150W, strain NUM1, active compounds read low 1.01 and 0.988 | locus YDR159W, strain sac3, active compounds read low 0.988 | locus YDR162C, strain NBP2, active compounds read low 1.05 | locus YDR195W, strain ref2 0.972 | locus YDR297W, strain sur2, active compounds read low 1.01 | locus YDR318W, strain mcm21, active compounds read low 0.979 | locus YDR334W, strain swr1, active compounds read low 1 | locus YDR335W, strain msn5, active compounds read low 1 | locus YDR363W, strain ESC2, active compounds read low 0.983 | locus YDR388W, active compounds read low 0.99 | locus YDR392W, strain spt3, active compounds read low 0.881 | locus YDR502C, strain sam2, active compounds read low 0.982 | locus YEL003W, strain gim4, active compounds read low 0.997 | locus YEL037C, strain rad23, active compounds read low 1 | locus YEL061C, strain CIN8 (second series), active compounds read low 1.01 | locus YEL061C, strain CIN8, active compounds read low 1.01 | locus YER002W, strain NOP16, active compounds read low 0.998 | locus YER015W, strain faa2, active compounds read low 1 | locus YER016W, strain bim1, active compounds read low 0.991 | locus YER110C, active compounds read low 0.985 | locus YER111C, strain swi4, active compounds read low 0.993 | locus YER155C, strain BEM2 (second series), active compounds read low 0.978 | locus YER155C, strain BEM2, active compounds read low 1.01 | locus YER167W, strain BCK2, active compounds read low 1.02 | locus YFR010W, strain ubp6, active compounds read low 1.01 | locus YGL078C, strain dbp3, active compounds read low 0.981 | locus YGL086W, strain mad1, active compounds read low 0.988 | locus YGL167C, strain pmr1, active compounds read low 1 | locus YGL173C, strain kem1, active compounds read low 1.01 | locus YGL227W, strain vid30, active compounds read low 1.01 | locus YGL240W, strain doc1, active compounds read low 0.979 | locus YGL248W, strain PDE1, active compounds read low 1.01 | locus YGL253W, strain hxk2, active compounds read low 1.01 | locus YGR078C, strain PAC10, active compounds read low 1.03 and 1.01 | locus YGR135W, strain pre9, active compounds read low 0.977 | locus YGR229C, strain SMI1, active compounds read low 1.01 and 0.95 | locus YGR252W, strain gcn5, active compounds read low 0.964 | locus YHR013C, strain ard1, active compounds read low 0.939 | locus YHR027C, strain rpn1, active compounds read low 1 | locus YHR030C, strain SLT2, active compounds read low 1.01 and 0.992 | locus YHR079C, strain IRE1 (second series), active compounds read low 0.987 | locus YHR079C, strain IRE1, active compounds read low 0.987 | locus YHR094C, strain hxt1, active compounds read low 0.989 | locus YHR129C, strain ARP1, active compounds read low 1.01 | locus YHR142W, strain chs7, active compounds read low 0.997 | locus YHR200W, strain rpn10, active compounds read low 0.995 | locus YIL066C, strain RNR3, active compounds read low 1.02 | locus YIL073C, strain SPO22, active compounds read low 1.01 | locus YIL125W, strain kgd1, active compounds read low 0.989 | locus YIR030C, strain dcg1, active compounds read low 0.984 | locus YJL092W, strain hpr5, active compounds read low 1 | locus YJL095W, strain BCK1 (second series), active compounds read low 0.999 | locus YJL095W, strain BCK1, active compounds read low 1.01 and 0.988 | locus YJL115W, strain asf1, active compounds read low 1 | locus YJL129C, strain trk1, active compounds read low 0.99 | locus YJL134W, strain LCB3, active compounds read low 1.01 | locus YJL154C, strain vps35, active compounds read low 1 | locus YJL164C, strain tpk1, active compounds read low 0.978 | locus YJL166W, strain qcr8, active compounds read low 0.987 | locus YJL168C, strain set2, active compounds read low 0.991 | locus YJL187C, strain SWE1 (second series), active compounds read low 1.01 | locus YJL187C, strain SWE1, active compounds read low 1 | locus YJR043C, strain POL32, active compounds read low 1 | locus YJR066W, strain TOR1, active compounds read low 0.932
